{
  "source": "PubChem BioAssay (NCI)",
  "note": "The panel holds about 83,000 compounds, 20% with a hit somewhere; the sample as a whole holds those more often.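 Cell lines were cultured in 96-well plates, exposed to a single compound concentration, and assessed for percent growth 48 hours later.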 A number with no mark means an inactive call. Active and inactive are the calls of the source. The calls were made as follows: active = growth percent below 10; inactive = the rest.",
  "data": [
    {"system": "OVCAR-8 ovarian", "assay": "NCI-60 one-dose screen, 48 h (100 = growth as untreated, 0 = no growth, -100 = all killed)", "details": "10 µM unless noted", "values": [
      {"smiles": "CC1(C)[C@@H](O[C@@H]2OC[C@@H](O[C@@H]3O[C@H](CO)[C@@H](O)[C@H](O)[C@H]3O[C@@H]3OC[C@@H](O)[C@H](O)[C@H]3O)[C@H](O)[C@H]2O[C@@H]2O[C@H](CO)[C@@H](O)[C@H](O)[C@H]2O)CC[C@]2(C)[C@H]3CC[C@]45OC[C@@]6(CC[C@](C)(C=O)C[C@H]64)[C@H](O)C[C@@]5(C)[C@]3(C)CC[C@@H]12", "growth": "-48.9% (active)"},
      {"smiles": "O=C(CCl)NNc1nccc(Nc2ccc(S(=O)(=O)Nc3ccncc3)cc2)n1", "growth": "60.4%"},
      {"smiles": "CS(=O)(=O)Nc1cc(-c2ccc3ncc(C#N)c(Nc4ccc(F)c(Cl)c4)c3c2)cnc1Cl", "growth": "4.09% (active)"},
      {"smiles": "O=P(O)(O)OCC1OC(n2cnc3c(NCc4ccco4)ncnc32)C(O)C1O", "note": "(stereo unspecified)", "growth": "9.63% (active)"},
      {"smiles": "C=CN(C(=O)N1CCN(c2cc3c(cc2F)c(=O)c(C(=O)O)cn3C2CC2)CC1)c1nc(-c2ccc(OC)cc2)cs1", "growth": "14.3%"},
      {"smiles": "CC(=O)Oc1ccc(OC(C)=O)c2ccccc12", "growth": "48.8%"},
      {"smiles": "O=C1c2ccccc2C(=O)c2c1cc1c(c2[N+](=O)[O-])OCO1", "growth": "14.4%"},
      {"smiles": "Cc1cccc2c1C[C@@]1(C2=O)C(c2ccc(C(C)(C)C)cc2)=NOS1=O", "note": "(stereo partly specified)", "growth": "89.2%"},
      {"smiles": "COc1cccc(Nc2ncnc3cc(NC(=O)CCl)ccc23)c1", "growth": "-36.6% (active)"},
      {"smiles": "NC(N)=NS(=O)(=O)c1ccc(NC2=C(I)C(=O)c3ncccc3C2=O)cc1", "growth": "97.2%"},
      {"smiles": "Cc1c(CN)cc(-c2ccc(Cl)cc2)n1-c1ccccc1", "growth": "74.8%"},
      {"smiles": "O=C1Nc2ccccc2C1(c1c[nH]c2ccccc12)c1c[nH]c2ccccc12", "growth": "-9.32% (active)"},
      {"smiles": "CCn1c(-c2cc3c([nH]c4ccccc43)c(-c3cccc(O)c3)n2)n[nH]c1=S", "growth": "40.8%"},
      {"smiles": "CCN(CC)c1ccc(/C=N/NC(=O)Cc2ccc(Nc3ccnc(C(F)(F)F)c3)cc2)c(O)c1", "growth": "28.8%"},
      {"smiles": "COc1ccc2c(c1)c(-c1nc(-c3c[nH]c4ncccc34)cs1)cn2CCCN1CCOCC1", "growth": "25.3%"},
      {"smiles": "CNC(C)[C@H]1CCC2C3CC=C4C(=O)[C@@H](NC(=O)C=C(C)C)CC[C@]4(C)C3CC[C@@]21C", "note": "(stereo partly specified)", "growth": "42.5%"},
      {"smiles": "CN(Cc1ccccc1)c1nc(Cl)c(C2CC(c3ccccc3)=NN2c2ccccc2)s1", "note": "(stereo unspecified)", "growth": "91.5%"},
      {"smiles": "N#CC1=C(N)Oc2ccc3ccccc3c2C1c1ccc([N+](=O)[O-])cc1", "note": "(stereo unspecified)", "growth": "85.7%"},
      {"smiles": "COc1ccc(C(=O)Cn2c(C(=O)c3ccc(OC)cc3)nc3ccccc32)cc1", "growth": "31.3%"},
      {"smiles": "O=C(Cc1ccc(/C=C/C(=O)c2ncc[nH]2)cc1)Nc1cc(C(F)(F)F)cc(C(F)(F)F)c1", "growth": "87.1%"},
      {"smiles": "CCOC(=O)c1ccccc1-c1c2ccc(=[N+](C)C)cc-2oc2cc(N(C)C)ccc12", "growth": "2.69% (active)"},
      {"smiles": "CCN1C(=O)N(CC)C2C1NN=c1s/c(=C\\c3ccc(C(F)(F)F)cc3)c(=O)n12", "note": "(stereo unspecified)", "growth": "-2.79% (active)"},
      {"smiles": "Cc1nn(-c2ccccc2)c(N)c1N=C1NC(=O)/C(=C/c2ccc(Br)cc2)S1", "growth": "98.8%"},
      {"smiles": "Cc1ccc(/C=C/C(=O)Nc2ncc(Cc3ccc(F)cc3)s2)o1", "growth": "77.6%"},
      {"smiles": "O=C1/C(=C\\c2cccc3nccnc23)SC(=S)N1CCc1ccc(O)cc1", "growth": "99.1%"},
      {"smiles": "C=C1C(=O)O[C@H]2[C@H]1CC/C(COC(=O)c1cc3cc(Cl)ccc3[nH]1)=C\\CC[C@@]1(C)O[C@@H]21", "growth": "-72.9% (active)"},
      {"smiles": "COc1ccc(Cn2cc(C(=O)N=Nc3c(O)[nH]c4c(C)cccc34)nn2)cc1", "growth": "67.6%"},
      {"smiles": "NC(=O)c1cnc(Nc2cccc(N)c2)nc1NCCCNC(=O)C1CCC1", "growth": "71.1%"},
      {"smiles": "CC1=C2[C@@H](CC1)[C@]1(C)O[C@@](C3CCCCC3)(C[C@H]1OC(=O)CO)[C@H]2OC(=O)/C=C/c1ccccc1", "growth": "5.17% (active)"},
      {"smiles": "O=C(Nc1cnc(Nc2ccc(N3CCOCC3)nc2)nc1Oc1ccc(C(F)(F)F)cc1)c1ccncc1", "growth": "86.6%"},
      {"smiles": "Cc1c2cccnc2c(C)c2c1c1cc(CO)ccc1n2C", "growth": "28.6%"},
      {"smiles": "CCN1CCN(CC(=O)Nc2ccc(-c3cn4c(n3)sc3cc(Oc5ccnc(C(=O)NC)c5)ccc34)cc2)CC1", "growth": "92.4%"},
      {"smiles": "COc1cc(OC)c2sc(-c3ccc(-n4cncc4-c4cc(OC)c(OC)c(OC)c4)cc3)nc2c1", "growth": "76.1%"},
      {"smiles": "Ic1ccccc1I", "growth": "96.8%"},
      {"smiles": "CCC1S/C(=N\\N=C(\\C)c2cc3cc(Cl)ccc3o2)N(c2ccccc2)C1=O", "note": "(stereo unspecified)", "growth": "126%"},
      {"smiles": "CN(CCCNC(=O)CCOCCOCCOCCNC(=O)Cc1ccc2ccc3cccc4ccc1c2c34)CCCNc1cc(-c2ccc3ccccc3c2)nc2ccccc12", "growth": "-37.4% (active)"}
    ]},
    {"system": "OVCAR-5 ovarian", "assay": "NCI-60 one-dose screen, 48 h (100 = growth as untreated, 0 = no growth, -100 = all killed)", "details": "10 µM unless noted", "values": [
      {"smiles": "CC1(C)[C@@H](O[C@@H]2OC[C@@H](O[C@@H]3O[C@H](CO)[C@@H](O)[C@H](O)[C@H]3O[C@@H]3OC[C@@H](O)[C@H](O)[C@H]3O)[C@H](O)[C@H]2O[C@@H]2O[C@H](CO)[C@@H](O)[C@H](O)[C@H]2O)CC[C@]2(C)[C@H]3CC[C@]45OC[C@@]6(CC[C@](C)(C=O)C[C@H]64)[C@H](O)C[C@@]5(C)[C@]3(C)CC[C@@H]12", "growth": "-76.8% (active)"},
      {"smiles": "O=C(CCl)NNc1nccc(Nc2ccc(S(=O)(=O)Nc3ccncc3)cc2)n1", "growth": "67.7%"},
      {"smiles": "CS(=O)(=O)Nc1cc(-c2ccc3ncc(C#N)c(Nc4ccc(F)c(Cl)c4)c3c2)cnc1Cl", "growth": "6.33% (active)"},
      {"smiles": "Cc1[nH]c(C2CC(c3ccc(C(F)(F)F)c(F)c3)=NN2c2ccccc2)c(C)c1C(=O)NCC(F)(F)F", "note": "(stereo unspecified)", "growth": "94.8%"},
      {"smiles": "O=P(O)(O)OCC1OC(n2cnc3c(NCc4ccco4)ncnc32)C(O)C1O", "note": "(stereo unspecified)", "growth": "45.3%"},
      {"smiles": "C=CN(C(=O)N1CCN(c2cc3c(cc2F)c(=O)c(C(=O)O)cn3C2CC2)CC1)c1nc(-c2ccc(OC)cc2)cs1", "growth": "33.8%"},
      {"smiles": "CC(=O)Oc1ccc(OC(C)=O)c2ccccc12", "growth": "98.4%"},
      {"smiles": "O=C1c2ccccc2C(=O)c2c1cc1c(c2[N+](=O)[O-])OCO1", "growth": "9.69% (active)"},
      {"smiles": "Cc1cccc2c1C[C@@]1(C2=O)C(c2ccc(C(C)(C)C)cc2)=NOS1=O", "note": "(stereo partly specified)", "growth": "112%"},
      {"smiles": "COc1cccc(Nc2ncnc3cc(NC(=O)CCl)ccc23)c1", "growth": "-82.2% (active)"},
      {"smiles": "NC(N)=NS(=O)(=O)c1ccc(NC2=C(I)C(=O)c3ncccc3C2=O)cc1", "growth": "112%"},
      {"smiles": "Cc1c(CN)cc(-c2ccc(Cl)cc2)n1-c1ccccc1", "growth": "80.9%"},
      {"smiles": "O=C1Nc2ccccc2C1(c1c[nH]c2ccccc12)c1c[nH]c2ccccc12", "growth": "65.4%"},
      {"smiles": "CCn1c(-c2cc3c([nH]c4ccccc43)c(-c3cccc(O)c3)n2)n[nH]c1=S", "growth": "98.1%"},
      {"smiles": "CCN(CC)c1ccc(/C=N/NC(=O)Cc2ccc(Nc3ccnc(C(F)(F)F)c3)cc2)c(O)c1", "growth": "48.2%"},
      {"smiles": "COc1ccc2c(c1)c(-c1nc(-c3c[nH]c4ncccc34)cs1)cn2CCCN1CCOCC1", "growth": "68.1%"},
      {"smiles": "CNC(C)[C@H]1CCC2C3CC=C4C(=O)[C@@H](NC(=O)C=C(C)C)CC[C@]4(C)C3CC[C@@]21C", "note": "(stereo partly specified)", "growth": "66.3%"},
      {"smiles": "CN(Cc1ccccc1)c1nc(Cl)c(C2CC(c3ccccc3)=NN2c2ccccc2)s1", "note": "(stereo unspecified)", "growth": "104%"},
      {"smiles": "N#CC1=C(N)Oc2ccc3ccccc3c2C1c1ccc([N+](=O)[O-])cc1", "note": "(stereo unspecified)", "growth": "108%"},
      {"smiles": "COc1ccc(C(=O)Cn2c(C(=O)c3ccc(OC)cc3)nc3ccccc32)cc1", "growth": "56.9%"},
      {"smiles": "CC1C(/C=N/NC(N)=S)C(C#N)(C#N)C1(C#N)C#N", "note": "(stereo unspecified)", "growth": "116%"},
      {"smiles": "O=C(Cc1ccc(/C=C/C(=O)c2ncc[nH]2)cc1)Nc1cc(C(F)(F)F)cc(C(F)(F)F)c1", "growth": "103%"},
      {"smiles": "CCOC(=O)c1ccccc1-c1c2ccc(=[N+](C)C)cc-2oc2cc(N(C)C)ccc12", "growth": "4.53% (active)"},
      {"smiles": "CCN1C(=O)N(CC)C2C1NN=c1s/c(=C\\c3ccc(C(F)(F)F)cc3)c(=O)n12", "note": "(stereo unspecified)", "growth": "26.7%"},
      {"smiles": "Cc1nn(-c2ccccc2)c(N)c1N=C1NC(=O)/C(=C/c2ccc(Br)cc2)S1", "growth": "72.7%"},
      {"smiles": "O=C(c1c[nH]c2ccccc12)c1n[nH]c(=S)n1-c1cccc(Br)c1", "growth": "89.7%"},
      {"smiles": "Cc1ccc(/C=C/C(=O)Nc2ncc(Cc3ccc(F)cc3)s2)o1", "growth": "64.1%"},
      {"smiles": "O=C1/C(=C\\c2cccc3nccnc23)SC(=S)N1CCc1ccc(O)cc1", "growth": "104%"},
      {"smiles": "COc1cccc(/C=C/C(=O)c2cccc(Nc3nc(Nc4ccccc4)nc(Nc4ccccc4)n3)c2)c1", "growth": "89%"},
      {"smiles": "C=C1C(=O)O[C@H]2[C@H]1CC/C(COC(=O)c1cc3cc(Cl)ccc3[nH]1)=C\\CC[C@@]1(C)O[C@@H]21", "growth": "-69.9% (active)"},
      {"smiles": "COc1ccc(Cn2cc(C(=O)N=Nc3c(O)[nH]c4c(C)cccc34)nn2)cc1", "growth": "93.6%"},
      {"smiles": "NC(=O)c1cnc(Nc2cccc(N)c2)nc1NCCCNC(=O)C1CCC1", "growth": "119%"},
      {"smiles": "CC1=C2[C@@H](CC1)[C@]1(C)O[C@@](C3CCCCC3)(C[C@H]1OC(=O)CO)[C@H]2OC(=O)/C=C/c1ccccc1", "growth": "88.8%"},
      {"smiles": "O=C(Nc1cnc(Nc2ccc(N3CCOCC3)nc2)nc1Oc1ccc(C(F)(F)F)cc1)c1ccncc1", "growth": "92.9%"},
      {"smiles": "Cc1c2cccnc2c(C)c2c1c1cc(CO)ccc1n2C", "growth": "2.92% (active)"},
      {"smiles": "CCN1CCN(CC(=O)Nc2ccc(-c3cn4c(n3)sc3cc(Oc5ccnc(C(=O)NC)c5)ccc34)cc2)CC1", "growth": "91.2%"},
      {"smiles": "COc1cc(OC)c2sc(-c3ccc(-n4cncc4-c4cc(OC)c(OC)c(OC)c4)cc3)nc2c1", "growth": "81.3%"},
      {"smiles": "Ic1ccccc1I", "growth": "98%"},
      {"smiles": "CCC1S/C(=N\\N=C(\\C)c2cc3cc(Cl)ccc3o2)N(c2ccccc2)C1=O", "note": "(stereo unspecified)", "growth": "100%"},
      {"smiles": "CN(CCCNC(=O)CCOCCOCCOCCNC(=O)Cc1ccc2ccc3cccc4ccc1c2c34)CCCNc1cc(-c2ccc3ccccc3c2)nc2ccccc12", "growth": "-86.4% (active)"}
    ]}
  ]
}
